Inconclusive results are not listed. Active and inactive are the calls of the source. Calls come from the whole dose curve; as a rule, active = well fitted curve in the direction sought with a large enough effect; inconclusive = small, poorly fitted or top-dose-only effect, or another doubt; inactive = no such curve, though single readings can be large; an effect the other way counts as inactive or inconclusive.
What was measured:
NIH3T3 = assay: qHTS assay to identify novel small-molecules to repurpose for Merkel cell carcinoma treatment (AID 1296009); details: MCC and control cell lines, CellTiter-Glo viability, 72 h; at 44.8 µM (top of the series) unless noted; note: nearly all actives have a fitted effect of over 60% in size
Method in brief: (§1)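 Dose-response viability screen; 72 hr exposure at 37 degree celsius; CellTiter-Glo added, 10 min room temperature, luminescence read; RLUs scaled between no-cell and DMSO wells.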

UISO = assay: as above; details: MCC and control cell lines, CellTiter-Glo viability, 72 h; series mostly up to 46 µM
Method in brief: as §1

WaGa = assay: as above; details: MCC and control cell lines, CellTiter-Glo viability, 72 h; series mostly up to 46 µM
Method in brief: as §1

C33A = assay: Primary qHTS to identify gynecologic anti-cancer compounds using libraries of approved drugs and bioactive compounds (AID 1345084); details: Gynecologic cancer cell panel viability, ATPlite luminescence, 48 h; series mostly up to 57.5 µM; note: nearly all actives have a fitted effect of over 55% in size
Method in brief: (§2)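 Five-concentration response, 48 h; readout is ATP-driven luciferase luminescence.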

CASKI = assay: as above; details: Gynecologic cancer cell panel viability, ATPlite luminescence, 48 h; series mostly up to 57.5 µM
Method in brief: as §2

Es-2 = assay: as above; details: Gynecologic cancer cell panel viability, ATPlite luminescence, 48 h; series mostly up to 57.5 µM
Method in brief: as §2

HeLa = assay: as above; details: Gynecologic cancer cell panel viability, ATPlite luminescence, 48 h; series mostly up to 57.5 µM
Method in brief: as §2

Hek293T = assay: as above; details: Gynecologic cancer cell panel viability, ATPlite luminescence, 48 h, control line for the selectivity index; series mostly up to 57.5 µM
Method in brief: as §2

JEG-3 = assay: as above; details: Gynecologic cancer cell panel viability, ATPlite luminescence, 48 h; series mostly up to 57.5 µM
Method in brief: as §2

CAOV3 = assay: as above; details: Gynecologic cancer cell panel viability, ATPlite luminescence, 48 h; series mostly up to 57.5 µM
Method in brief: as §2

Measured: Potency
Potency is the fitted concentration of half-maximal effect.

O=C(C1CCCCC1)N1CC(=O)N2CCCc3ccccc3C2C1 (configuration not stated)
not listed: CAOV3
inactive: all other assays above

Cc1c(C)c2c(c(C)c1OC(=O)CCC(=O)OCCO)CC[C@@](C)(CCC[C@H](C)CCC[C@H](C)CCCC(C)C)O2
inactive: UISO | WaGa

Nc1cc(C(F)(F)F)ccc1S
active: UISO 13.3 µM
not listed: WaGa
inactive: all other assays above

COc1ccccc1N1CCN(CCN2C(=O)CC3(CCCC3)CC2=O)CC1
not listed: UISO | WaGa
inactive: all other assays above

Nc1ccc2cc3ccc(N)cc3nc2c1
active: UISO 8.41 µM | WaGa 2.66 µM | C33A 28.2 µM | CAOV3 8.91 µM | CASKI 11.2 µM | Es-2 8.91 µM | HeLa 17.8 µM | Hek293T 6.31 µM

CCN(CC)CC(=O)Oc1ccc(NC(C)=O)cc1
not listed: CAOV3
inactive: all other assays above

CC(C)=CCNc1ncnc2c1ncn2[C@@H]1O[C@H](CO)[C@@H](O)[C@H]1O
active: UISO 1.88 µM | WaGa 2.99 µM | C33A 12.6 µM | CAOV3 7.94 µM | CASKI 12.6 µM | Es-2 25.1 µM | HeLa 14.1 µM

Cc1cc(CCCOc2c(C)cc(-c3noc(C(F)(F)F)n3)cc2C)on1
not listed: WaGa
inactive: all other assays above

NC(=O)COCCN1CCN(C(c2ccccc2)c2ccc(Cl)cc2)CC1 (configuration not stated)
not listed: CAOV3
inactive: all other assays above

O=c1[nH]c2ccccc2c(=O)n1CCCl
not listed: HeLa
inactive: all other assays above

C[C@H]1C[C@H]2[C@@H]3CCC4=CC(=O)C=C[C@]4(C)[C@H]3C(=O)C[C@]2(C)[C@@]1(O)C(=O)CO
not listed: CAOV3
inactive: all other assays above

Nc1ccc(C(=O)N2CC3CC(CN(Cc4ccccc4)C3)C2)cc1
not listed: CAOV3
inactive: all other assays above

Reference: PubChem BioAssay (NCATS)
